Screens: PubChem BioAssay, National Center for Advancing Translational Sciences (NCATS)
This is a sample that favours compounds with a hit; in the whole collection about 17% have one here.
HepG2 viability: qHTS for Inhibitors of TGF-b: Cytotox Counterscreen | HepG2 CAGA-GFP viability, ATP luminescence, 18 h | Potency, µM (doses to about 46.1 µM), most hits filed as cytotoxic | hit rate 0.76% among 410,000 | AID 588856, 2011
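HepG2 CAGA-GFP cells (1000/well, DMEM with 1% FBS) received compound, then TGF-beta at 500 pg/mL final, and were incubated 18 hours at 37 degrees C. Viability was read by CellTiter-Glo luminescence. Media-only wells were set as complete cell-killing and DMSO as no toxicity.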
ATXN2 expr inh: Primary qHTS for Inhibitors of ATXN expression; HEK-293 ATXN2-luciferase reporter, luminescence, 24 h; Potency, µM (titrated, usually from 57 µM), actives largely listed as inhibitors; hit rate 0.72% among 360,000; AID 1745845, 2022; note: nearly all actives have a fitted effect of over 55% in size
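ATXN2-luciferase reporter cells (luciferase flanked by upstream and downstream ATXN2 gene portions) were treated 24 h at 37 °C with compounds at up to 57 uM. SteadyGlo luminescence gave expression; GF-AFC fluorescence gave viability.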
S2 tox: Viability Counterscreen for Primary qHTS for Inhibitors of ATXN expression; AID 651635, 2014; Potency, µM (top dose mostly 56.7 µM), most hits filed as cytotoxic; S2 cells (HEK-293 line with an ATXN2-luciferase reporter) viability, CellTiter-Fluor protease fluorescence, 24 h; hit rate 0.49% among 400,000; note: nearly all actives have a fitted effect of over 40% in size
TGFb inhibitor: qHTS for Inhibitors of TGF-b | Potency, µM (doses to about 46.1 µM), actives largely listed as inhibitors | AID 588855, 2011 | HepG2 CAGA-GFP TGF-b/SMAD3 reporter, GFP fluorescence, 18 h; TGF-beta stimulated, 500 pg/mL final | hit rate 1.2% among 410,000; note: nearly all actives have a fitted effect of over 65% in size
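Read-out: total well GFP (ex488/em500-530) summed from mean per-cell fluorescence. Cells: HEPG2 CAGA-GFP, 1% FBS DMEM, 18 h at 37 degrees C with 500 pg/mL final TGF-beta. Unstimulated wells served as the full-inhibition control; stimulated DMSO wells = 0%.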
TDP1 cell noCPT: qHTS for Inhibitors of human tyrosyl-DNA phosphodiesterase 1 (TDP1): qHTS in cells in absence of CPT; DT40 Tdp1-/- hTDP1 cells, no CPT, ATP luminescence, 48 h; Potency, µM (doses to about 46.2 µM), most hits filed as inhibitors; hit rate 15% among 420,000; AID 686978, 2013; note: nearly all actives have a fitted effect of over 55% in size
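Stably hTDP1-transfected Tdp1-null chicken DT40 cells were treated with library compounds minus camptothecin and grown for at least 48 hr at 37 °C, after which cellular ATP was quantified by luminescence.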
DT40 TDP1 CPT: qHTS for Inhibitors of human tyrosyl-DNA phosphodiesterase 1 (TDP1): qHTS in cells in presence of CPT; hit rate 12% among 420,000; Potency, µM (top dose mostly 46.2 µM), hits mostly inhibitors; AID 686979, 2013; chicken DT40 Tdp1-/-;hTDP1 cells + 20 nM CPT, ATP luminescence, 48 h; note: nearly all actives have a fitted effect of over 55% in size
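Cell growth measured by CellTiter-Glo luminescence after a minimum 48 h, 37 C compound exposure with 20 nM CPT in Tdp1-knockout DT40 cells stably expressing hTDP1, seeded 400/well; qHTS titration format.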
Each line names hits and unclear results; the compound was inactive in the other large screens. Calls come from the whole dose curve; as a rule, active = well fitted curve in the direction sought with a large enough effect; inconclusive = small, poorly fitted or top-dose-only effect, or another doubt; inactive = no such curve, though single readings can be large; an effect the other way counts as inactive or inconclusive.

O=C(COC(=O)c1n[nH]c(=O)c2ccccc12)NCc1ccccc1	TDP1 cell noCPT 9.2µM, DT40 TDP1 CPT 12µM (no result: ATXN2 expr inh)
Cc1ccccc1OCC(=O)OCC(=O)NCCNC(=O)COC(=O)COc1ccccc1C	none
Cc1ccc(CN2CCC(CNc3ncnc4onc(-c5ccc(F)cc5)c34)CC2)cc1	S2 tox inconclusive, TDP1 cell noCPT 23.1µM
CCN(C(=O)CN1C(=O)NC2(CCC(C)CC2)C1=O)C1CCCCC1 (centres undefined)	none (no result: ATXN2 expr inh)
CCOC(=O)C1CCCN(C(=O)c2ccc3c(c2)sc2nc(-c4cccc(OC)c4)cn23)C1 (centres undefined)	TGFb inhibitor inconclusive, TDP1 cell noCPT 15µM, DT40 TDP1 CPT 18µM (no result: ATXN2 expr inh, S2 tox)
Cc1cc(C(=O)COc2ccc(F)cc2Br)c(C)n1C1CC1	S2 tox inconclusive, TDP1 cell noCPT 10µM, DT40 TDP1 CPT 15µM
COc1ccc(/C=C/C(=O)N2CCN(c3ccccn3)CC2)c2ccccc12	TGFb inhibitor inconclusive, TDP1 cell noCPT 26µM, DT40 TDP1 CPT inconclusive
CC(C)c1ccc(NC(=O)Nc2nnc([C@@H]3C[C@H](O)[C@@H](CO)O3)s2)cc1	none
Cc1nn(CC(=O)NCCc2cccs2)c(=O)c2cc3ccccc3n12	none (no result: ATXN2 expr inh)
CCOC(=O)c1nnn(-c2nc(N3CCCC3)nc(N3CCCC3)n2)c1-c1ccccc1	TDP1 cell noCPT inconclusive, DT40 TDP1 CPT 18µM
Cc1cc(-n2c(C)cc(C(=O)COc3cc(F)ccc3[N+](=O)[O-])c2C)no1	TDP1 cell noCPT 15µM, DT40 TDP1 CPT inconclusive (no result: ATXN2 expr inh)
COc1ccc(NC(=O)Nc2cnccn2)cc1OC	none
COC(=O)C1=C(C)N(Cc2ccccc2)C(=S)N[C@H]1c1ccccc1	TGFb inhibitor inconclusive, TDP1 cell noCPT inconclusive, DT40 TDP1 CPT inconclusive
Cc1cc(Cl)ccc1NC(=O)CCC(=O)N/N=C/c1cc([N+](=O)[O-])ccc1O	TDP1 cell noCPT 8.2µM, DT40 TDP1 CPT 6.51µM
COc1ccc(-c2csc(NC(=O)C3CSC4(C)CCC(=O)N34)n2)cc1 (centres undefined)	none
COCCN(C(=S)Nc1c(C)cc(C)cc1C)C(C)c1cccs1 (centres undefined)	TDP1 cell noCPT 29.1µM, DT40 TDP1 CPT inconclusive (no result: ATXN2 expr inh)
Cc1ccc(S(=O)(=O)N2CCOC2CNC(=O)C(=O)NCCCc2ccccc2)cc1 (centres undefined)	TDP1 cell noCPT 18µM, DT40 TDP1 CPT inconclusive
Cc1ccccc1Oc1nc2ccccn2c(=O)c1/C=C(\C#N)C(=O)Nc1c(C)n(C)n(-c2ccccc2)c1=O	TDP1 cell noCPT inconclusive, DT40 TDP1 CPT inconclusive
